Measured values as given in PubChem BioAssay AID2018 (Sanford-Burnham Center for Chemical Genomics, 2009).
Out of some 1,200 compounds screened, about 600 (50%) were called active. Cut-off read from the data, not from the text of the source: active = inhibition above about 42%; inactive = the rest. So high a share suggests a set chosen from earlier hits. The list shows a part of the results. Entries with a potency or affinity are not part of this list.

Each compound was assayed against SUMO-conjugating enzyme UBC9 (Homo sapiens) (UniProt P63279) (assay: blockers of UBC9-mediated SUMO conjugation – biochemical, AlphaScreen, SUMOylation inhibitor project, confirmation (AID 2018)). Conditions: AlphaScreen in vitro SUMOylation assay; at 35 µM; stronger effect = higher value.
Chain of SUMO-conjugating enzyme UBC9 (Homo sapiens) (P63279 whole entry, looked up): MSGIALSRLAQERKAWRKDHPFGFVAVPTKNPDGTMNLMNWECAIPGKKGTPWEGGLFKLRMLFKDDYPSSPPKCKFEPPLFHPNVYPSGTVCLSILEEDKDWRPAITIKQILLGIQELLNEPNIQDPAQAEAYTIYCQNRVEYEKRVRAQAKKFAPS

inhibition, active:
Cc1[nH][nH]c(=O)c1C(c1ccc(-c2ccc(F)cc2)o1)c1c(C)[nH][nH]c1=O 59.6%, COCCNC(=O)Nc1ccc2nc(-c3ccco3)c(-c3ccco3)nc2c1 102%, Cc1[nH][nH]c(=O)c1C(c1ccc(-c2ccccc2C(=O)O)o1)c1c(C)[nH][nH]c1=O 66.6%, O=C(CSc1nnc(SCc2ccccc2)s1)N/N=C/C=C\c1ccco1 65%, O=C(NC(=S)Nc1cccc2c(O)cccc12)c1cccc(Br)c1 52.7%, Cc1ccc(N/N=C2\CC(=O)c3ccccc32)cc1Cl 78.3%, Cc1ccc(-c2[nH]ncc2/C=N/n2c(C)nc3ccccc3c2=O)cc1 66.8%, Oc1ccc(/C=N/Nc2cc(N3CCCC3)nc(N3CCCC3)n2)cc1 82.3%, COc1cc(OC)c(C2Nc3cccc4cccc(c34)N2)c(OC)c1 91.3%, CCOc1cc(/C=C2\C(=O)N(c3ccc(C(N)=O)cc3)N=C2C)ccc1OC(=O)c1cccs1 81.1%, COc1ccc(CNC(=O)c2c(C)oc3c2C(=O)c2ccccc2C3=O)cc1 49.7%, O=C(O)c1cc(-c2ccco2)nn1-c1ccc(Cl)cc1 54.7%, CCOc1cc(/C=C2/C(=O)N(c3ccccc3)N=C2C)ccc1OC(=O)c1ccco1 73.7%, N#Cc1sc2nc(-c3ccccc3)cc(-c3ccco3)c2c1N 96.1%, CN(C)c1cccc2c(S(=O)(=O)Nc3ccccn3)cccc12 69.7%, NNC(=O)c1oc2nc(-c3cccs3)cc(-c3ccco3)c2c1N 43.3%, COC(=O)c1ccccc1-c1ccc(C(c2c(C)[nH][nH]c2=O)c2c(C)[nH][nH]c2=O)o1 88.2%, COc1ccc2nc(-c3ccco3)c(-c3ccco3)nc2c1 76.8%, Cc1[nH]n(-c2ccccc2)c(=O)c1C(C[N+](=O)[O-])c1ccc(Br)cc1 (configuration not stated) 101%, Oc1ccc(/C=N/Nc2cc(N3CCCC3)nc(N3CCCC3)n2)cc1O 102%, Cc1ccc(NC2=CC(=O)C(=O)c3ccccc32)cc1 100%, CCOc1cc(CNc2ccc(N3CCN(C(C)=O)CC3)cc2)cc(Br)c1OC 45.3%, Cc1c(C(=O)O)cccc1-c1ccc(/C=C2\SC(=O)NC2=O)o1 48.8%, CN1c2ccccc2C(C)(C)C12C=Nc1c(cc(N3CCOCC3)c3ccccc13)O2 (configuration not stated) 45.2%, CCOc1ccc(NC(=S)Nc2ccc3nsnc3c2)cc1 101%, O=C1C=C(N(CCO)Cc2ccccc2)c2ccccc2C1=O 101%, O=c1c(-c2c(O)cc(O)c3c(=O)cc(-c4ccc(O)cc4)oc23)c(-c2ccc(O)cc2)oc2cc(O)cc(O)c12 99.8%, O=C(NC1(O)C(=O)c2ccccc2C1=O)c1ccc(C(F)(F)F)cc1 101%, COc1cccc(/C=N/NC(=O)C(=O)N/N=C/c2cccc(OC)c2O)c1O 98.6%, O=C1C(Cl)=C(N2CCN(c3ccccc3[N+](=O)[O-])CC2)C(=O)c2ccccc21 101%

inhibition, inactive:
O=C1NC(=O)c2cc(NC(=O)C3CCCCC3)ccc21 8.7%, CC(=O)NC(=S)Nc1ccc(NC(=S)NC(=O)/C=C/c2ccco2)cc1 7.8%, Oc1ccc(N=Cc2c(O)ccc3ccccc23)cc1 21.9%, S=c1[nH]nc(-c2ccccc2Cl)n1/N=C/C=C/c1ccco1 34.1%, N#Cc1cnn2c(-c3ccccc3)ccnc12 3.3%, NCCSc1c(-c2ccccc2)[nH]c2ccccc12 4.2%, COc1ccc(Cn2c(C)c(C)c(C#N)c2NC(=O)Nc2ccc(F)cc2)cc1 -26.7%, Cc1ccc(NC(=S)Nc2cccc3cnccc23)cc1C 31.1%, CCN(Cc1cc(=O)n2ccsc2n1)c1cccc2ccccc12 25.6%, O=C(NC(=S)Nc1c(Cl)ccc2nsnc12)c1ccco1 19.5%, O=c1c2cc(N3CCOCC3)ccc2[nH]c(=S)n1CC1CCCO1 (configuration not stated) -2.6%, COCCn1c(-c2cccs2)csc1=Nc1cccnc1 12.7%, NC(=O)C1CCN(C2=C(NS(=O)(=O)c3ccccc3)C(=O)c3ccccc3C2=O)CC1 35.9%, CCOc1ccccc1Oc1c(C)oc2c(CN3CCN(C)CC3)c(O)ccc2c1=O -5.4%, O=C(NCc1ccc(F)cc1)C(=O)c1cn(CC(=O)N2CCCC2)c2ccccc12 11.6%, CCC(=O)N1CCc2cc(S(=O)(=O)NC(C(=O)NCc3ccc(C)cc3)C(C)C)ccc21 (configuration not stated) 37.4%, Cc1ccc(C2C(C#N)=C(N)N(c3cccnc3)C3=C2C(=O)CCC3)s1 (configuration not stated) 16.8%, CCCC(=O)NC(=S)Nc1cccc2c(O)cccc12 10.1%, Nc1c(C(=O)NCc2ccco2)c2nc3ccccc3nc2n1CCc1ccccc1F 2.7%, COc1ccc2c(c1)Cc1sc(NC(=O)c3ccco3)nc1-2 40.3%, Cc1ccc(C)c(S(=O)(=O)c2c(N)n(/N=C/c3ccco3)c3nc4ccccc4nc23)c1 23%, O=C(c1cccc2cccc(O)c12)N1CCCCC1 14.8%, COc1ccc2c(c1)-c1nc(/N=C/c3ccc(O)cc3)sc1CC2 30.9%, Oc1cccc2c(NC(=S)Nc3ccc(SC(F)F)cc3)cccc12 36.5%, CCOc1cc(CNc2cccc3ccccc23)cc(Br)c1OCC(=O)NC(C)(C)C -1.9%, Cc1nn2cc(-c3ccccc3)nc2[nH]c1=O 9.6%, Cc1cc(C)c(C(N)=O)c(Nc2cccc3ccccc23)n1 24.4%, C(=N\C(/N=C/c1ccco1)c1ccco1)/c1ccco1 30%, CCOC(=O)NC(=O)COC(=O)c1ccc(O)cc1 24.8%, COc1ccc(-n2c(N)c(C(=O)NCc3ccco3)c3nc4ccccc4nc32)cc1OC 33.2%, Cc1cc(-c2csc(NC(=O)c3ccc(=O)[nH]c3)n2)c(C)n1Cc1ccccc1 29.1%, CCN(CC)CCNS(=O)(=O)c1ccc2c3c(cccc13)C(=O)N2 -8.8%, Nc1c(N2CCOCC2)cc(Cl)c2nonc12 -2.8%, Cc1ccc(C)c(S(=O)(=O)C(C#N)c2nc3ccccc3nc2N2CCOCC2)c1 (configuration not stated) 9.2%, Nc1ccc2c(c1)C/C(=C/c1ccco1)C2=O 13.8%, Cc1ccc(NC(=O)Nc2cccn(Cc3c(F)cccc3Cl)c2=O)cc1 14.6%, Cc1ccc(Sc2cc(NCCCO)c([N+](=O)[O-])c3nonc23)cc1 35.8%, Cc1cccn2c(=O)c3cc(C#N)c(=NC(=O)c4ccco4)n(Cc4ccco4)c3nc12 25.4%, CCN(C(=S)Nc1cc(S(=O)(=O)N2CCOCC2)ccc1Cl)c1cccc2ccccc12 11.1%, O=C(Nc1ccccc1-c1nc2ccccc2s1)c1cccnc1Cl 18.7%, C=CCN(CC=C)c1nc2ccccc2nc1C(C#N)C(=O)OC(C)C (configuration not stated) -10.3%, Cc1ccc(/C=C2\SC(=S)N(c3cccnc3)C2=O)o1 33.6%, CNc1nnc(-c2cc3ccccc3oc2=O)s1 28.9%, Cc1nnc(Sc2cc(NCCO)c([N+](=O)[O-])c3nonc23)s1 24.5%, CCOC(=O)c1ccc(N2C(=O)c3n[nH]c(-c4ccco4)c3C2c2ccc([N+](=O)[O-])cc2)cc1 (configuration not stated) 34.2%, O=C(O)CCCCCNc1ccc2nsnc2c1[N+](=O)[O-] -10.2%, Fc1ccc(-c2nc3cnccn3c2NC2CCCC2)cc1 -43.2%, S=C(Nc1ccc2nc(-c3ccccn3)c(-c3ccccn3)nc2c1)N1CCOCC1 3.8%, CCC(C)(C)n1nnnc1CN(Cc1cc2cc(OC)c(OC)cc2[nH]c1=O)C1CCCC1 2.2%, CC(=O)C1=C(O)C=C(c2ccco2)CC1c1ccco1 (configuration not stated) 28.1%, Cc1ccc(NC(=S)Nc2cccc3ccccc23)cc1 19.1%, O=[N+]([O-])c1c(NCCO)cc(N2CCCCCC2)c2nonc12 6%, O=C(COC(=O)c1cc(-c2cccs2)nc2ccccc12)NCc1ccco1 7.3%, Cc1[nH][nH]c(=O)c1C(c1c(C)[nH][nH]c1=O)c1cn(Cc2cccc3ccccc23)c2ccccc12 32.5%, CN(CCO)c1nc(N)c2c(N)nc3c(c2c1C#N)CC(=O)N3C1CCCC1 29.5%, Cc1ccc(C)c(S(=O)(=O)C(C#N)c2nc3ccccc3nc2N2CC(C)OC(C)C2)c1 (configuration not stated) 4.8%, C[n+]1cccc2ccc3c(c21)OC(N)=C(C#N)C3c1ccccc1 (configuration not stated) -6.6%, COc1cc(/C=C2\C(=O)N(CCC#N)N=C2C)ccc1OCC(=O)Nc1ccccc1 12.4%, COc1ccc(-c2cc(C(F)(F)F)n3ncc(C(=O)NCc4ccco4)c3n2)cc1 32.4%, O=c1cc(-c2ccc(F)cc2)[nH][nH]1 24.9%, Cc1occc1C(=O)N1CCN(c2ccccc2)CC1 19.6%, C/C(CCc1ccco1)=N\NC(=O)CNc1cccc2ccccc12 6.1%, CCOc1ccc(C=Nc2cccc3ncccc23)cc1 23.5%, CCN1C(=O)N(CC)c2cccc3cccc1c23 10.6%, COc1cccc(OC)c1C(=O)N1CCNCC1 -1.1%, Nc1ccc(-c2nc3ccc(N)cc3[nH]2)cc1 -8.6%, COCCn1c(-c2ccco2)nc2nc3ccccc3nc21 19.2%
